# Experimental data reported in the supplement of paper PMC8728848.
# Many of the other results were omitted from the sample, so the strongest signals are more common in it than they were.
# B1: NKp30 (Homo sapiens), O14931 (protein)
# chain: MAWMLLLILIMVHPGSCALWVSQPPEIRTLEGSSAFLPCSFNASQGRLAIGSVTWFRDEVVPGKEVRNGTPERFGRLAPLASSRFLHDHQAELHIRDVRGHDASIYVCRVEVLGLGVGTGNGTRLVVRKEHPQLGAGTHADPEAPEAEGAPSVFLFPPKPKDTLMISRTPEVTCVVVDVSHEDPEVKFNWYVDGVEVHNAKTPREEQYNSTYRVVSVLTVLHQDWLNGKEYKCKVSNKALPAPIEKTISKAKGQPREPQVYTLPPSRDELTKNQVSLTCLVKGFYPSDIAVEWESNGQPENNYKTTPPVLDSDGSFFLYSKLTVDKSRWQQGNVFSCSVMHEALHNHYTQKSLSLSPGK
# What was measured:
# Experiment in all cases: glycan array binding signal (z-score within array); higher = stronger binding
# Settings in all cases: glycan notation: IUPAC condensed, linker removed
# [1] = target: Fuc(a1-2)Gal(b1-4)Glc
# Outline: (§1)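 The binding signal is a Z-score computed within each array. Data were drawn from 3228 arrays in the Consortium for Functional Glycomics database, restricted to those with a known protein sequence. Scores were averaged over arrays of the same protein sequence at different concentrations or buffers, and over linkers, and negative values can be taken as non-binding.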
# [2] = target: Fuc(a1-2)Gal(b1-4)[Fuc(a1-3)]GlcNAc
# Outline: as §1
# [3] = target: Fuc(a1-2)[Gal(a1-3)]Gal
# Outline: as §1
# [4] = target: Fuc(a1-2)[GalNAc(a1-3)]Gal(b1-4)[Fuc(a1-3)]GlcNAc
# Outline: as §1
# [5] = target: Fuc(a1-2)[GalNAc(a1-4)]Gal(b1-4)GlcNAc
# Outline: as §1
# [6] = target: Fuc(a1-3)GlcNAc
# Outline: as §1
# [7] = target: Gal(a1-2)Gal
# Outline: as §1
# [8] = target: Gal(a1-3)Gal
# Outline: as §1
# [9] = target: Gal(a1-3)Gal(b1-4)Glc
# Outline: as §1
# [10] = target: Gal(a1-6)Glc
# Outline: as §1
# [11] = target: Gal(b1-3)GalNAc(b1-4)[Neu5Ac(a2-3)]Gal(b1-4)Glc
# Outline: as §1
# [12] = target: Gal(b1-3)[Neu5Ac(b2-6)]GalNAc
# Outline: as §1
# [13] = target: Gal(b1-4)GalNAc(a1-3)[Fuc(a1-2)]Gal(b1-4)GlcNAc
# Outline: as §1
# [14] = target: Gal(b1-4)GlcNAc(b1-3)Gal(b1-4)GlcNAc(b1-3)Gal(b1-4)GlcNAc
# Outline: as §1
# [15] = target: Gal(b1-4)GlcNAc(b1-3)[Gal(b1-4)GlcNAc(b1-6)]Gal(b1-4)GlcNAc
# Outline: as §1
# [16] = target: Gal3S(b1-3)GalNAc
# Outline: as §1
# [17] = target: Gal3S(b1-4)Glc
# Outline: as §1
# [18] = target: Gal3S(b1-4)GlcNAc6S
# Outline: as §1
# [19] = target: GalNAc(b1-3)GalNAc
# Outline: as §1
# [20] = target: Glc(a1-4)Glc
# Outline: as §1
# [21] = target: GlcNAc(b1-3)Man
# Outline: as §1
# [22] = target: GlcNAc(b1-4)GlcNAc
# Outline: as §1
# [23] = target: Kdn(a2-3)Gal(b1-4)GlcNAc
# Outline: as §1
# [24] = target: Man(a1-2)Man(a1-6)[Man(a1-3)]Man(a1-6)[Man(a1-2)Man(a1-2)Man(a1-3)]Man
# Outline: as §1
# [25] = target: Man(a1-2)Man(a1-6)[Man(a1-3)]Man(a1-6)[Man(a1-2)Man(a1-2)Man(a1-3)]Man(b1-4)GlcNAc(b1-4)GlcNAc
# Outline: as §1
# [26] = target: Neu5Ac(a2-3)Gal(b1-4)[Fuc(a1-3)]GlcNAc(b1-3)Gal(b1-4)[Fuc(a1-3)]GlcNAc(b1-3)Gal(b1-4)[Fuc(a1-3)]GlcNAc
# Outline: as §1
# [27] = target: Neu5Ac(a2-6)Gal(b1-4)GlcNAc(b1-3)Gal(b1-4)[Fuc(a1-3)]GlcNAc(b1-3)Gal(b1-4)[Fuc(a1-3)]GlcNAc
# Outline: as §1
# [28] = target: Neu5Ac(a2-8)Neu5Ac(a2-8)Neu5Ac(a2-3)[GalNAc(b1-4)]Gal(b1-4)Glc
# Outline: as §1
# [29] = target: Neu5Ac9Ac(a2-6)Gal(b1-4)GlcNAc
# Outline: as §1
binder,measurement,setting,value
B1,glycan array binding signal (z-score),[1],-0.091
same,glycan array binding signal (z-score),[2],0.195
same,glycan array binding signal (z-score),[3],0.375
same,glycan array binding signal (z-score),[4],0.416
same,glycan array binding signal (z-score),[5],-0.379
same,glycan array binding signal (z-score),[6],13.9
same,glycan array binding signal (z-score),[7],1.41
same,glycan array binding signal (z-score),[8],1.89
same,glycan array binding signal (z-score),[9],2.48
same,glycan array binding signal (z-score),[10],6.49
same,glycan array binding signal (z-score),[11],-0.671
same,glycan array binding signal (z-score),[12],-0.317
same,glycan array binding signal (z-score),[13],0.071
same,glycan array binding signal (z-score),[14],-0.44
same,glycan array binding signal (z-score),[15],0.041
same,glycan array binding signal (z-score),[16],-0.265
same,glycan array binding signal (z-score),[17],-0.02
same,glycan array binding signal (z-score),[18],-0.253
same,glycan array binding signal (z-score),[19],1.68
same,glycan array binding signal (z-score),[20],0.053
same,glycan array binding signal (z-score),[21],-0.416
same,glycan array binding signal (z-score),[22],0.115
same,glycan array binding signal (z-score),[23],-0.251
same,glycan array binding signal (z-score),[24],-0.314
same,glycan array binding signal (z-score),[25],-0.41
same,glycan array binding signal (z-score),[26],-0.204
same,glycan array binding signal (z-score),[27],-0.38
same,glycan array binding signal (z-score),[28],-0.221
same,glycan array binding signal (z-score),[29],0.048
